MIN6 prolif: MIN6 beta-cell proliferation induction; MIN6 cells proliferation, ATPlite luminescence, 48 h; cells starved in 0.2% serum; 100% = growth in 10% serum; proliferation, % at 10 µM; 330,000 tested, 0.29% active;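 active = compounds whose signal lies at least 3.5 SD above the mean of all wells on their plate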
CendR NRP1 mod: alters CendR peptide binding to human NRP-1. O14786. FAM-RPARPAR peptide binding to NRP-1, fluorescence polarization. inhibition, % at 25 µM. 360,000 tested, 0.85% active. AID 602438;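 active = inhibition or corrected inhibition above about 18%, plus a signal ratio from 0.5 to 1.5, limit read from the data, passing the limit was not always enough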
VLA-4 inh: inhibition in a human VLA-4 binding assay; 330,000 tested, 0.2% active; inhibition, % (about 7 µM as worked out from the volumes in the protocol); VLA-4 expressing cells, ligand binding flow cytometry; in the data active = inhibition above about 50%
A3G deaminase: inhibitors of human APOBEC3G DNA deaminase; Q9HC16; recombinant A3G, ssDNA deamination FAM/TAMRA fluorescence; inhibition, % at 20 µM; 330,000 tested, 0.28% active; AID 493012;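 active = inhibition of at least 40% at 20 µM, with no more than 30% in the related APOBEC3A deaminase screen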
Target sequence (Q9HC16 whole entry, looked up): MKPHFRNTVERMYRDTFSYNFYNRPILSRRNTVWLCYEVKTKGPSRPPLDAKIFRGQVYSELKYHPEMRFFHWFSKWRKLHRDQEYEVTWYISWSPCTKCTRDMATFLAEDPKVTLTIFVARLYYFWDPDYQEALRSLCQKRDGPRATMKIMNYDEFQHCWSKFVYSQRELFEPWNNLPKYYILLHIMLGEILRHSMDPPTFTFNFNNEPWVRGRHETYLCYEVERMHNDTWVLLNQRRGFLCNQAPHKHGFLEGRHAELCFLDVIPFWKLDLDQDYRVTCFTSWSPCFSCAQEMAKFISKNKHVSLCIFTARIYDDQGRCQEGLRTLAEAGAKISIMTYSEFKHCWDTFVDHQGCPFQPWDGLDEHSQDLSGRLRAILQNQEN
A3A deaminase: blocks human APOBEC3A ssDNA deamination; P31941; recombinant A3A, FAM/TAMRA ssDNA deamination fluorescence; inhibition, % at 20 µM; 330,000 tested, 0.41% active; AID 493011;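 active = at least 40% inhibition at 20 µM here, with at most 30% in a related deaminase screen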
Target sequence (P31941 whole entry, looked up): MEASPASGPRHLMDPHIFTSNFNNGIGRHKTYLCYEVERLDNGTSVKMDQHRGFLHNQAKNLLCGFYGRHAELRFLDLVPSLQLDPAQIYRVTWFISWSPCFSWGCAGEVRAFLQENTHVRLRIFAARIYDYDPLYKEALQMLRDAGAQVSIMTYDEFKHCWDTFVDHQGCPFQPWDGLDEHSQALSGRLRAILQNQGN
VLA-4 mod pick: human VLA-4 allosteric modulation in cherry picked compounds. 1,300 tested, 2% active. shares compounds with VLA-4 inh. U937 cells, HUTS-21 LIBS mAb binding, flow cytometry; LDV ligand present at threefold Kd. inhibition, % at 6.7 µM; in the data active = inhibition above about 40%
Hits are given with their value; . = inactive; / = no result given; ! = repeats disagree. An excerpt weighted towards active compounds, which were near 1.8% of everything screened.

SMILES | MIN6 prolif | CendR NRP1 mod | VLA-4 inh | A3G deaminase | A3A deaminase | VLA-4 mod pick
CCOc1ccc(NC(=S)N2CCC(C(N)=O)CC2)cc1 | . | . | . | . | . | /
CCOC(=O)c1ccc(N2C(=O)CC(N3CCOCC3)C2=O)cc1 (centres undefined) | . | . | . | . | . | .
COc1ccc(NC(=O)c2c(Cl)cnn2C)c(C)c1 | . | . | . | . | . | /
Cc1cc(C)nc(NC(=O)c2cccc(Cl)c2)n1 | . | . | 53 | . | . | .
Cc1ccc(C(=O)NC(=S)Nc2ccc(NC(=O)c3cccc(Cl)c3)cc2)cc1 | . | . | . | . | . | .
CC(C)(C)OC(=O)n1cc(C(=O)c2ccccc2O)cn1 | . | . | 50.2 | . | . | .
C#C[C@]1(O)CC[C@H]2[C@@H]3CCc4cc(OC5CCCC5)ccc4[C@H]3CC[C@@]21C | . | . | 53 | . | . | .
Cc1ccc(S(=O)(=O)NNC(=O)CCC(=O)Nc2ccc(C)cc2C)cc1 | . | . | . | . | . | .
COC(=O)c1ccc(N2CCN(c3ccccc3)CC2)c(N)c1 | . | . | . | . | . | .
O=C(NC1CCCCC1)C1CCN(S(=O)(=O)c2cccc3nonc23)CC1 | . | . | . | . | . | /
Cc1cc(C)nc(Sc2ccc([N+](=O)[O-])cc2[N+](=O)[O-])n1 | . | . | . | . | . | /
COc1ccc2nc(SC(C)C(=O)NC3CCCC3)[nH]c2c1 (centres undefined) | . | . | / | . | . | /
O=c1[nH]c(=O)n(CCCc2ccccc2)cc1-c1ccccc1 | / | . | / | / | / | /
COc1cccc(OC)c1C(=O)OCC(=O)NC1CCCCCC1 | . | . | . | . | . | /
COc1ccc(Nc2nc(N)nc(COc3ccc(OC)cc3)n2)cc1 | . | . | . | . | . | /
C#C[C@]1(O)CC[C@H]2[C@@H]3CCc4cc(OC)ccc4[C@H]3CC[C@@]21C | . | . | . | . | . | /
O=C(Nc1ccccc1)OCc1cncs1 | . | . | . | . | . | .
Cc1ccc(Nc2nc(N)nc(CN3CCN(c4ccccc4F)CC3)n2)cc1 | . | . | . | . | . | /
CCc1nnc(NC(=O)C2CCCO2)s1 (centres undefined) | . | . | . | . | . | /
CSc1ccc(CNC(=O)Cc2ccc(NC(=O)C3=C(C)OCCS3)cc2)cc1 | . | . | . | . | . | /
CC(C)n1ncc2c(C(=O)Nc3ccc(S(C)(=O)=O)cc3)cc(C3CC3)nc21 | . | . | . | . | . | /
O=C1CN(C(=O)COC(=O)c2cc(Cl)ccc2[N+](=O)[O-])c2ccccc2N1 | / | . | / | / | / | /
O=C(COC(=O)c1ccccc1Cl)NC1CCCCCC1 | . | . | . | . | . | .
CCCNC(=O)C1(C)CCN1C(=O)Cc1ccc(C(C)(C)C)cc1 (centres undefined) | / | . | / | / | / | /
Cc1ccccc1NC(=O)c1ccc2nc(N3CCOCC3)sc2c1 | . | . | . | . | . | .
SMILES | MIN6 prolif | CendR NRP1 mod | VLA-4 inh | A3G deaminase | A3A deaminase | VLA-4 mod pick
CCCN(CC(=O)Nc1ccccc1OC)C(=O)Cn1c(=O)oc2ccccc21 | / | . | / | / | / | .
Cc1nc(NC(=O)c2ccc(-c3cc4ccccc4oc3=O)cc2)ccc1Br | . | . | . | . | . | .
Cc1nn(CC(=O)N2CCC(N3CCCCC3)CC2)c(=O)c2c1sc1ccccc12 | . | . | . | . | . | /
C#CCOc1ccc2c(C)cc(=O)oc2c1 | . | . | 52 | . | . | .
COc1ccc(OC(C)C(=O)NC2CCCCCCC2)cc1 (centres undefined) | . | . | . | . | . | /
CCc1ccc(C(C#N)=CC=Cc2ccccc2)cc1 | / | . | / | / | / | /
CC1CCc2c(sc(NC(=O)COC(=O)c3ccc(O)cc3)c2C#N)C1 (centres undefined) | . | . | . | . | . | /
CCCS(=O)(=O)N1CCC(C(=O)NC2CCC(C)CC2)CC1 (centres undefined) | . | . | 92.5 | . | . | .
CCc1c2c(nc3ccc(OC(=O)N4CCC(N5CCCCC5)CC4)cc13)-c1cc3c(c(=O)n1C2)COC(=O)[C@]3(O)CC | . | . | . | . | . | /
CC(=O)N1CCN(C(=O)Cn2c(=O)oc3ccccc32)CC1 | . | . | . | . | . | /
CCCCCCCc1n[nH]c(=S)n1Cc1ccccc1 | . | . | . | . | . | /
CNC[C@H](NC[C@@H](NCCCc1ccccc1)c1ccccc1)[C@H](C)O | . | . | . | . | . | /
CC1CCN(S(=O)(=O)N2CCC(C(=O)NC3CCCC3)CC2)CC1 | . | . | . | . | . | /
Cc1ccc(SCC(=O)OCC(=O)NC2CCCCCCC2)cc1 | . | . | 54.6 | . | . | .
C=CCn1c(-c2ccccc2)c[nH]c1=S | . | . | . | . | . | /
COc1ccc2cc(C(=O)N3CCC(Cc4ccccc4)CC3)[nH]c2c1 | . | . | . | . | . | /
CC(NC(=O)CN(C)CC(=O)Nc1cccc(F)c1)c1ccccc1 (centres undefined) | . | . | . | . | . | /
CC(C)CC(=O)Nc1ccc2c(c1)nc(CCN1CCCCC1)n2C | . | . | . | . | . | .
CN(C(=O)COC(=O)CNC(=O)c1cccs1)c1c(N)n(Cc2ccccc2)c(=O)[nH]c1=O | . | . | . | . | . | /
COc1ccccc1N1CCN(Cc2nc(-c3ccc(F)cc3)oc2C)CC1 | . | . | 52 | . | . | .
Cc1cc(C)c2ccc(Cl)cc2n1 | . | . | . | . | . | /
Cc1ccc(O)c([C@H](CCN(C(C)C)C(C)C)c2ccccc2)c1 | . | . | 53! | . | . | .
CCC(C)[C@H](NS(=O)(=O)c1ccc(C)cc1)C(=O)N1CCC(C(=O)N2CCC(C(=O)OC)CC2)CC1 (some centres undefined) | . | . | . | . | . | /
Cc1cc(C=O)c(C)n1-c1sc2c(c1C(=O)O)CCCC2 | . | . | 52 | . | . | .
COc1ccc(N(CC(=O)N2CCN(Cc3ccccc3)CC2)S(C)(=O)=O)cc1OC | . | . | . | . | . | /
C=CCOCCN1C(=O)C2C(c3ccccc3)C=CC(c3ccccc3)C2C1=O (centres undefined) | . | . | . | . | . | /
CCOc1ccc(S(=O)(=O)n2nc(C)c(S(=O)(=O)N3CCOCC3)c2C)cc1 | . | . | 100.0 | . | . | .
CCN(C(=O)Cn1c(=O)oc2ccccc21)c1cccc(C(F)(F)F)c1 | . | . | . | . | . | .
O=C(CCNC(=O)c1ccccc1)Nc1ccc(F)c(Cl)c1 | . | . | 54.1 | . | . | .
O=C(c1ccco1)N1CCN(C(=O)c2cc(-c3ccccn3)nc3ccc(Cl)cc23)CC1 | . | . | . | . | . | .

High-throughput results from PubChem.
